In the library only some 1.7% were active in any assay of this set; here they are far more common.
Giardia killer = Giardia lamblia killing. 340,000 tested, 0.15% active. activity change, % at 7.66 µM, hits read low. Giardia lamblia trophozoite viability; in the data active means activity change below about -80%; inconclusive means between about -30% and that limit;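 further: parasites exposed to compound for two days anaerobically before the ATP read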
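Giardia lamblia trophozoites (100 cells/well) were incubated with compounds for 48 h at 37 deg C under anaerobic conditions. Viability was read as ATP content by one-step luminescence after 15-30 min at room temperature.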
KCNH2 WT inh = blocks the wildtype human KCNH2 potassium channel | activity change, % at 1.84 µM | 340,000 tested, 0.37% active | U2OS, BacMam KCNH2, thallium flux FluxOr; active compounds read low;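 active means maximum activity change below -70%; inconclusive means maximum activity change between -70% and -50%; inactive means maximum activity change above -50%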
Target sequence (Q12809 whole entry, looked up): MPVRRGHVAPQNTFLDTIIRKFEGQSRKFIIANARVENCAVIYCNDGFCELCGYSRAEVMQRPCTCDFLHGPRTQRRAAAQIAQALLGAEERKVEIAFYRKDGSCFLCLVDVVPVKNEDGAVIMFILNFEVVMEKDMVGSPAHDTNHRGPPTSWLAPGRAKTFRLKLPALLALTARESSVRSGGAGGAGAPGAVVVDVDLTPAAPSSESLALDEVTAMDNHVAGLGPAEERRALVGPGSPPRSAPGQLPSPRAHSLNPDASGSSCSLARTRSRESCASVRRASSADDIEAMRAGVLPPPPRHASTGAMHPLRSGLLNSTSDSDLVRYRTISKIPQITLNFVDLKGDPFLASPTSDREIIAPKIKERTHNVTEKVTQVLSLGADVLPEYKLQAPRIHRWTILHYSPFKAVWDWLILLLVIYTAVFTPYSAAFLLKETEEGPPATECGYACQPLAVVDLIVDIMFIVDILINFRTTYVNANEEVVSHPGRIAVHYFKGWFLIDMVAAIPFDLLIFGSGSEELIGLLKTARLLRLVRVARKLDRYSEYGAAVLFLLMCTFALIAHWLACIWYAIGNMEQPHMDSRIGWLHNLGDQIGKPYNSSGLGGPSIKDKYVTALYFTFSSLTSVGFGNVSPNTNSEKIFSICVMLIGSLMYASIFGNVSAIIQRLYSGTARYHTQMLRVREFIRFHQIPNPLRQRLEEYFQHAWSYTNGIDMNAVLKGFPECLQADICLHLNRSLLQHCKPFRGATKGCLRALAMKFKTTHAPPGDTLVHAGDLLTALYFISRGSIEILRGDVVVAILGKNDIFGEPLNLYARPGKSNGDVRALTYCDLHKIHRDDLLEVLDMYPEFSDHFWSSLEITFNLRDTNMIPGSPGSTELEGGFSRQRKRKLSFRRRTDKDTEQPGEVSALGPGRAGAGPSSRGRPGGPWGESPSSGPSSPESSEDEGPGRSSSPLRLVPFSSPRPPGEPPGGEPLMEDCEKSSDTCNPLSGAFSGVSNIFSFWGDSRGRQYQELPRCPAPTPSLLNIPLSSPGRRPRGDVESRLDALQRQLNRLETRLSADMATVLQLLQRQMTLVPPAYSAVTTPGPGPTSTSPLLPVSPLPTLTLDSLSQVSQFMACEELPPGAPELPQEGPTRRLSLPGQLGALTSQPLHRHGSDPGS
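U2OS cells were transduced with wild-type KCNH2 virus (2.03 x 10^8 / mL) for 4 h at room temperature, then cultured overnight at 37 C. Thallium flux was read with FluxOr dye. Rate constants were normalized to DMSO controls.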
KCNH2 3.1 inh = blocks the human KCNH2 3.1 channel isoform | AID 720553 | U2OS KCNH2 3.1, thallium flux FluxOr; active compounds read low | activity change, % (tested at about 1.8 µM) | 340,000 tested, 0.95% active;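 active means maximum activity change below -70%; inconclusive means maximum activity change from -70% to -50%; inactive means maximum activity change above -50%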;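 further: thallium influx rate constant from kinetic fluorescence after stimulation buffer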
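Steps: virus added to U2OS suspension (4 h, RT, dark); medium with 10% FBS added, cells plated, 37 C overnight; FluxOr/Red40 loading buffer 45 min RT; stimulation buffer, 2 min kinetic read; rate constant normalized.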
USP1-UAF1 inh = inhibitors of human USP1/UAF1 deubiquitinase; O94782; recombinant USP1/UAF1, Ub-Rhodamine cleavage fluorescence; Potency, µM (doses to about 57.1 µM), inactives show at the highest dose activity change, negative = inhibition, hits mostly inhibitors; 390,000 tested, 0.23% active; AID 743255; active means well fitted inhibition curve with a large enough effect; inconclusive means small, poorly fitted or top-dose-only effect; inactive means no such curve, though single readings can be large or run the other way; further: potency means the concentration at half of the fitted maximal effect; nearly all actives have a fitted effect of over 60% in size
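Step one: compound is pinned into 1nM USP1/UAF1 in HEPES pH 7.8 buffer with TCEP. Step two: 15 min room-temperature incubation. Step three: Ub-Rho (150nM final) starts cleavage, tracked by fluorescence over six one-minute reads.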
FBPA coupling cs = coupling enzyme interference in Giardia aldolase counter-screen; coupling enzyme system counterscreen, AmpLite Red fluorescence; activity change, negative = inhibition, % at 58.2 µM, hits read low; 290,000 tested, 0.67% active; AID 2472; in the data active means activity change below about -30%
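Counterscreen lacking aldolase: glyceraldehyde-3-phosphate coupling-enzyme reagent preincubated 10 min at RT with compound (at 57.5 uM final), then substrate/coupling system with AmpLite Red added; fluorescence read at 525/598 nm after 20 min RT.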
* = called active by the depositor; i = inactive; ? = inconclusive; · = no result shown. On the % scale 0 is the no-effect control and ±100 the full control effect.

SMILES | Giardia killer | KCNH2 WT inh | KCNH2 3.1 inh | USP1-UAF1 inh | FBPA coupling cs
Cc1nc2cc(NC(=O)Nc3cccc([N+](=O)[O-])c3)ccc2n1C | -19 | 2 | -75* | -19% | -3
CCC(CN(C)C)Oc1cc(NCc2ccccc2)c2ncn(C(C)C)c2c1 (configuration not stated) | -5 | 3 | -11 | 28µM* | ·
CCOc1ccccc1Nc1ccc2cc(S(=O)(=O)N3CCCCC3)ccc2n1 | · | · | · | -16% | ·
Cc1c(Cl)cccc1N1C(=O)C(N2C(=O)c3cccc([N+](=O)[O-])c3C2=O)C1c1cccs1 (configuration not stated) | 6 | 3 | 2 | -20% | -42*
CC(=O)Nc1ccc(NS(=O)(=O)c2ccc(C)cc2)c([N+](=O)[O-])c1 | -99* | -1 | 25 | 1% | 2
COc1ccc(CNCC(O)(c2ccccc2)c2ccc(F)cc2)cc1OC (configuration not stated) | 8 | -16 | 0 | -13% | 0
O=C(COC(=O)CNC(=O)C1CCCCC1)NC1CC1 | 55 | · | · | · | ·
COc1ccc(CCNC(=O)c2ccc3nc(-c4ccco4)c(-c4ccco4)nc3c2)cc1OC | 0 | -6 | -5 | -16% | -33*
Cc1ccc2c(c1)c1c3n2CCN(C(=O)CN2CCN(C)CC2)C3CCC1 (configuration not stated) | -14 | 5 | 11 | 2% | -2
COCCn1c(SCC(=O)NCc2ccc3c(c2)OCO3)nnc1C(C)C | 8 | 9 | -4 | 1% | 1
CCOC(=O)c1cc(-c2ccccc2)n(CC(=O)Nc2cc(Cl)c(OC)cc2OC)c1C | · | · | · | -13% | ·
CCn1c(SCC(=O)NCc2ccco2)nnc1-c1cccs1 | 4 | 9 | -74* | -6% | -11
CN1CCN(c2cc(N3CCN(C(=O)c4ccco4)CC3)c3c4c(onc24)-c2ccccc2C3=O)CC1 | 1 | -29 | 21 | ? | -23
O=[N+]([O-])c1ccc(-c2ccc(/C=N/Nc3nc(N4CCCC4)nc(N4CCCC4)n3)o2)cc1 | -6 | i | ? | ? | 2
CNC(=O)Nc1ccccc1F | 26 | -241* | 7 | -13% | 3
OCCCCNc1cccc2ccccc12 | -2 | -3 | 1 | ? | -41*
COc1ccc2c(C)c(CCC(=O)NCc3ccccc3Cl)c(=O)oc2c1C | · | · | · | -21% | ·
CN(C)N1C(N)=C(C#N)C(c2cccs2)C2=C1CC(C)(C)CC2=O (configuration not stated) | -7 | -10 | -16 | ? | -46*
CC(C)(C)OC(=O)N1CCC(C(=O)Nc2cccc(C(=O)N3CCCC3)c2)CC1 | 10 | 2 | -19 | -15% | ·
Cc1ccccc1/C(N)=N/OC(=O)N1c2ccccc2Sc2ccccc21 | 16 | 3 | 8 | -16% | 0
Nc1ccc2c(c1)C(=O)CCC2 | · | 9 | 13 | -18% | ·
O=C(CSc1nccn1-c1ccc(Cl)cc1)Nc1cccc2ccccc12 | · | · | · | -17% | ·
COc1ccc(-c2cc3c(=O)n(CC(=O)NCCCN4CCC(Cc5ccccc5)CC4)ncn3n2)cc1 | -23 | -111* | -71* | -23% | ·
Oc1ccc(NCc2ccccc2OCc2ccccc2F)cc1 | -6 | 4 | -4 | ? | -52*
O=C(Nc1ccc(N2CCN(C(=O)c3ccccc3)CC2)cc1)c1ccc([N+](=O)[O-])o1 | -100* | -20 | -20 | -13% | -10
SMILES | Giardia killer | KCNH2 WT inh | KCNH2 3.1 inh | USP1-UAF1 inh | FBPA coupling cs
O=S(=O)(c1ccc(Cl)c(NC(=S)Nc2cccc(O)c2)c1)N1CCOCC1 | 3 | 5 | 6 | 2% | -2
COc1cc(OC)c(OC)cc1/C=C1\CC(C)C/C(=C\c2cc(OC)c(OC)cc2OC)C1=O (configuration not stated) | 11 | 4 | 2 | 35µM* | -2
COc1cccc(OC)c1C(=O)NC(=S)Nc1ccc2oc(=O)ccc2c1 | -19 | -10 | 3 | -8% | 4
O=C(c1cccs1)N(Cc1cccnc1)c1nc2ccc(F)cc2s1 | · | · | · | -18% | ·
Cc1cccc(CN2CC34CCC(CC3S2(=O)=O)O4)c1 (configuration not stated) | -16 | · | · | · | 7
COc1ccc([C@H]2C[C@H](n3cc(C4CC4)nn3)[C@@H](O)CN2CC2CCCCC2)cc1 | · | 1 | -84* | -15% | ·
COc1ccc(CCNC(=O)c2cc(S(=O)(=O)N3CCCC(C)C3)cn2C)cc1OC (configuration not stated) | · | · | · | -26% | ·
CCN(Cc1ccc(OC)c(COC)c1)CC1CCCN(CCc2cccc(F)c2)C1 (configuration not stated) | -3 | 50 | -72* | -8% | 1
CC12CCC(C(=O)Nc3cccc(NC(=O)C45CCC(C)(C(=O)O4)C5(C)C)n3)(OC1=O)C2(C)C | 44 | -4 | 11 | -4% | -1
Cc1ccc(C)c(-c2nnc(NC(=O)c3ccc([N+](=O)[O-])o3)o2)c1 | -85* | -1 | 14 | -16% | ·
CC12CCC=CC1C(c1ccc(Br)cc1F)N(Cc1ccccc1)C2=O (configuration not stated) | -7 | · | · | · | 7
CCCCC(C)Sc1nc2c([nH]1)c(=S)n(C)c(=O)n2C (configuration not stated) | 8 | -144* | ? | -19% | ·
CC(=O)c1cccc(Nc2c3c(nc4ccccc24)CCC3)c1 | 26 | -3 | -19 | -13% | 0
COc1ccc(OC)c(C2c3c(oc4ccc(C)cc4c3=O)C(=O)N2CCCN(C)C)c1 (configuration not stated) | · | · | · | -24% | ·
CCCCCCC(=O)NN1CCN(C)CC1 | -4 | -257* | 13 | -16% | 2
[O-][N+]1=c2ccc(Nc3ccccc3)cc2=NC12CCCCC2 | -4 | 2 | -3 | ? | -50*
Cc1ccc(/C=C2\Oc3c(ccc(O)c3CN3CCN(CCO)CC3)C2=O)cc1 | -9 | 2 | -11 | ? | -1
COc1ccc(NC(=O)c2cc3sccc3n2Cc2ccc(F)cc2)cc1OC | 1 | -249* | -2 | -13% | -4
CCc1ccc(N2CCN(CCNC(=O)Nc3ccc(OC)cc3)CC2)cc1 | 2 | -26 | -94* | -16% | 1
O=C(O)c1cc(N=Nc2ccc(-c3ccc(N=Nc4ccc(O)c(C(=O)O)c4)cc3)cc2)ccc1O | · | · | · | · | 13
CC(C)C[C@H]1CN=C(Nc2ccccc2)N1CC1CCC(C)CC1 (some centres not stated) | -6 | 12 | -83* | -25% | -2
COc1ccc(CNC(=O)CN2C(=O)CSc3ccc(S(=O)(=O)N(C)C)cc32)cc1 | · | · | · | -23% | ·
Cc1ccc2sc(NNC(=O)c3cc(=O)c4ccccc4o3)nc2c1C | 11 | -19 | 2 | 32µM* | -47*
O=C(O)CCCNc1cc(N2CCN(C(=O)c3ccco3)CC2)c2noc3c2c1C(=O)c1ccccc1-3 | 2 | -5 | 8 | 28µM* | -18
CC[C@@H](c1ccccc1)n1c(=O)n2n(c1=O)[C@H]1[C@H](O)[C@H]3O[C@@H]3/C(=N/OC[C@@H](O)COCc3ccco3)[C@@H]1CC2 | · | · | · | · | 1
O=C(O)c1ccc(NC2=C(N3CCOCC3)C(=O)c3ccccc3C2=O)cc1 | 14 | 6 | 2 | 28µM* | -28
Cc1nnc(NC(=O)c2sc3nc(-c4cccs4)cc(C(F)(F)F)c3c2N)s1 | -10 | -8 | -11 | -9% | 6

High-throughput results as filed in PubChem.
